# Experimental data from ChEMBL document CHEMBL1157539, “Thousands of chemical starting points for antimalarial lead identification” (Nature, 2010).
# How the values were obtained:
# Assay type in all cases: functional
# Plasmodium falciparum [1] = test: GSK_TCMDC: Inhibition of Plasmodium falciparum 3D7 in whole red blood cells, using parasite LDH activity as an index of growth. Test compounds present at 2uM
# Plasmodium falciparum [2] = test: GSK_TCMDC: Inhibition of Plasmodium falciparum Dd2 in whole red blood cells, using parasite LDH activity as an index of growth. Test compounds present at 2uM
# HepG2 = test: GSK_TCMDC: Percent inhibition of human HepG2 cell line. Test compounds present at 10uM.
Compound,Inhibition (Plasmodium falciparum [1]) [%],Inhibition (Plasmodium falciparum [2]) [%],Inhibition (HepG2) [%]
CCOC(=O)c1ccc(-c2c(C(F)(F)F)noc2-c2cc(CC)c(OC)cc2O)o1,100,95,0
Cl.N#CC1(CCCNCCc2ccc(O)cc2)CCCc2c(O)cccc21 (stereo not given),95,3,0
COc1ccc2nc(C)cc(N/N=C/c3cccc([N+](=O)[O-])c3)c2c1,100,97,6
COc1ccc2nccc([C@@H](O)CN3CCC(NCc4nc5cc(F)ccc5o4)CC3)c2c1.O=C(O)C(=O)O,100,12,14
Cc1ccc(Cn2ncc(N3CCC(N)CC3)c(Cl)c2=O)cc1NC(=O)Nc1ccc(-c2ccccc2)cc1.O=C(O)C(F)(F)F,90,25,29
Cc1cccc2nc(-c3cccc(-c4cccc(NC(=O)C5CC(=O)Nc6ccccc65)c4)c3)[nH]c12 (stereo not given),85,25,13
CCNc1cc(C(=O)N[C@@H](Cc2ccccc2)[C@H](O)CNC2C3CC4CC(C3)CC2C4)cc(N2CCCCS2(=O)=O)c1.Cl (stereo not given in full),97,96,0
O=C(NC1CC1)c1ccc(N2CCC(Cc3ccccc3)CC2)c([N+](=O)[O-])c1,96,83,12
CC(C)c1ccc(NC(=O)c2ccc(C(=O)NC3CCN(CC4CCCCC4)CC3)cc2)cc1.O=C(O)C(F)(F)F,98,5,34
Cc1cccc2nc(-c3cccc(-c4ccc(NC(=O)Nc5ccc(Cl)cc5)cc4)c3)[nH]c12,100,96,63
